Measured values from ChEMBL document CHEMBL4513216, “Probing the Open Global Health Chemical Diversity Library for Multistage-Active Starting Points for Next-Generation Antimalarials” (ACS Infect Dis, 2020).
Among all 69,000 compounds or so, about 8,600 (12%) showed an effect of 50% or more. The list comes from a sample in which strong results are over-represented; it also holds similar structures and randomly drawn compounds.

system: Plasmodium berghei; experiment: Screen against P. berghei liver stage (PbLuc), transformed with Luciferase, at 10uM; type: functional, HepG2; settings: tested at 10 uM

| Structure (SMILES) | INHIBITION |
| --- | --- |
| CC(O)CN1CCN(C(=O)c2cc3ccccc3[nH]c2=O)CC1 (stereo not given) | 16.6% |
| Clc1ccc(CN2CCCC2Cn2cncn2)c2ncccc12 (stereo not given) | 23.45% |
| Cc1occc1C(=O)NCc1cccnc1N(C)C | 33.15% |
| c1ccc(OCc2cscn2)c(CNC2CCc3ncnn3C2)c1 (stereo not given) | 3.1% |
| CCc1nn(-c2cc(Oc3ccccc3)nc(C)n2)c(N)c1C#N | 31.8% |
| O=C(Cn1c(=O)[nH]c2cn(-c3ccccc3)c(=O)n21)Nc1ccccc1 | 23.2% |
| Cc1ccc(-c2nc(CN(Cc3cccs3)C3CCS(=O)(=O)C3)cs2)o1 (stereo not given) | 87.6% |
| CC(C)(C)c1nnc2n1C(C(=O)N1CCCC1)CC2 (stereo not given) | 21.7% |
| NC(=O)C(Nc1ccc(Cl)cc1)c1ccc(F)cc1 (stereo not given) | 4.81% |
| CCCc1nnc(NC(C)c2ccc(F)cc2)o1 (stereo not given) | 8.48% |
| COCCN1CCN(Cc2cccnc2)[C@H]2CS(=O)(=O)C[C@H]21 | 43% |
| O=C(Cc1ccccc1Cl)Nc1ccn(CCN2CCOCC2)n1 | 45.8% |
| CCOCC(=O)N1CCC(C(O)c2ccc(F)cc2)CC1 (stereo not given) | -6.99% |
| CC(C)c1cc(C(=O)N2CCN(c3ccc(F)c(Cl)c3)CC2)n(C)n1 | 50.8% |
| Cc1ccccc1CCC1CCCN(C(=O)Cc2cc(=O)[nH]c(N)n2)C1 (stereo not given) | -33% |
| CC(C)CS(=O)(=O)CCNc1ncccn1 | 10.3% |
| CC(C)N1CCOCC2(CN(Cc3nccs3)CCO2)C1 (stereo not given) | 10.3% |
| COc1cccc(CN2C[C@@H]3COC[C@]3(COCc3ccncc3)C2)c1 | 28.4% |
| Fc1ccc(-c2noc([C@@H]3Cc4nc[nH]c4CN3)n2)cc1 | -9.26% |
| COCCCN1C(=O)CC[C@H]2CN(c3nc4ccccc4s3)CC[C@H]21 | 41.2% |
| O=C(NC1COC2(CCN(CC3CCC3)CC2)C1)c1ccccn1 (stereo not given) | -7.59% |
| CC(C)(CCS(C)(=O)=O)CNC(=O)NC1CCCC1(C)C (stereo not given) | -21.9% |

| Structure (SMILES) | INHIBITION |
| --- | --- |
| CN(Cc1nccn1C)C(CO)c1cccc(Br)c1 (stereo not given) | 33.7% |
| O=C(CC[C@@H]1CCCN2CCCC[C@H]12)N1CCC(c2nnc[nH]2)CC1 | -9.8% |
| CC(=O)N1CCN(CCNS(=O)(=O)c2cc(F)cc(F)c2)CC1 | 26.4% |
| Cc1nc(CNC(C)c2cccc(S(=O)(=O)N(C)C)c2)no1 (stereo not given) | 39.7% |
| CS(=O)(=O)c1cc(Cl)cnc1C1CCN(C(=O)C2CCOCC2)CC1 | 24.8535% |
| c1nc(N2CCOC(Cn3cncn3)C2)c2sccc2n1 (stereo not given) | 49.4% |
| Cn1cc(CN2CCC3(CCCCN3S(C)(=O)=O)CC2)cn1 | 27.6% |
| COCCOCC(=O)N1C[C@@H]2CC[C@H](Oc3ccccc3F)[C@@H]2C1 | 15.9% |
| CNc1nc(CNC(=O)Nc2ccc(OC(C)C)cc2F)cs1 | 72.3% |
| Cn1cc(CN2CCOC3(CCCN(C(=O)c4ccco4)C3)C2)cn1 (stereo not given) | 8.47% |
| COc1ccc(-n2cc(CNC(=O)c3cc[nH]n3)nn2)cc1 | -120% |
| CNC(=O)NC(C)c1nc(-c2ccccc2)c[nH]1 (stereo not given) | -51.8% |
| CSc1ccc(-c2nc(CN3C[C@@H](C)NC[C@@H]3C)c(C)o2)cc1 | 24% |
| Cc1cc(=O)[nH]c(-n2nc(-c3ccccc3)cc2N)n1 | 65.2% |
| Cc1nc(CN2CCO[C@@H]3CN(C(=O)CN(C)C)CC[C@@H]3C2)cs1 | -9.18% |
| Cn1cc(CN2CCCC23CCN(c2nc4ccccc4s2)CC3)cn1 | 47% |
| c1cc(CN(CCCn2ccnc2)Cc2ccoc2)ccn1 | 24.7% |
| COc1cc(N2C[C@H]3CCC[C@@H](CN4CCCC4)[C@H]3C2)ncn1 | 76.5% |
| CCCc1cc(CNc2cc(CCC)nc3ccnn23)on1 | 53.5% |
| Cn1cc(-c2c(C#N)c(N)nc3c2CCc2[nH]ccc2-3)cc1C#N | 50% |
| CCOc1cc(C(=O)N2CCCC2)cc2occc12 | 50.7% |
| Cn1cc(C(=O)CC2CCCN2C(=O)c2coc3ccccc23)cn1 (stereo not given) | 3.15% |

| Structure (SMILES) | INHIBITION |
| --- | --- |
| CN1[C@H](Cn2cccn2)C[C@@H]2CN(C(=O)Cc3cccs3)CC[C@@H]21 | 37.4% |
| COc1cccc(OCC2CCCN(Cc3ccncc3)C2)c1 (stereo not given) | 1.74% |
| Cc1cc(Cl)ccc1NCc1ccc(C(=O)N(C)C)[nH]1 | 3.03% |
| Cc1cc(=O)[nH]c(-n2nc(C)c(CCC(=O)NCc3ccco3)c2C)n1 | 6.09% |
| CCNc1nc(-c2cccnc2)c(-c2ccnc(N3CCCC3)n2)s1 | 48.6% |
| CCn1nc(C)cc1C(=O)NCc1cc(N(C)C)nc2ccccc12 | 54.4% |
| CC(C)c1cc(N2CCC(C(C)N3CCCC3)CC2)n2nccc2n1 (stereo not given) | 73% |
| O=c1c2c(ncn1CCO)nc1n2CCC1 | 1.98% |
| Cn1ccnc1CN1CCCC(CCCc2ccccn2)(C(N)=O)C1 (stereo not given) | 10.9% |
| COc1ccc(OCCN2CCC(c3ccnn3CCO)CC2)cc1 | 11.4% |
| CNC(=O)[C@@]12CCO[C@@H]1CCN(Cc1ccc3c(c1)OCO3)C2 | 3.69% |
| O=C(COc1ccccc1Br)N1CCOc2ccncc21 | 9.35% |
| Cc1nn(C)c(C)c1CC(=O)NCC1(C(N)=O)CCOCC1 | 47.7% |
| COCCCN1Cc2cccc(NC(=O)c3cc(F)ccc3F)c2C1 | 32.9% |
| CC1CCCN1Cc1cccc(C(=O)Nc2ccc3c(c2)CCC3=O)c1 (stereo not given) | 58.6% |
| c1nc(N2CCCC2Cn2cncn2)c2ccsc2n1 (stereo not given) | 33% |
| NC(=O)C(NC1CCN(CC2CCCCC2)CC1)c1ccccc1 (stereo not given) | -139% |
| CCN(CC)c1ncc(S(=O)(=O)c2cccc(C)c2)c(N)n1 | 17.7% |
| CC(=O)N[C@@H]1CN(C(=O)c2cc3ccccc3[nH]2)C[C@H]1c1ccc(C)o1 | 61.2% |
| C[C@H]1CN(c2ccccn2)C[C@@]12CCN(Cc1cccnc1)C2=O | 48.4% |
| CN(Cc1ccncc1)Cc1nccn1Cc1ccccc1 | -46.4% |
| CC(=O)N1[C@H](CN(C)C)C[C@@H]2CN(C(=O)c3cnc(C)cn3)CC[C@@H]21 | -50.4% |

| Structure (SMILES) | INHIBITION |
| --- | --- |
| Cc1nc(N2CCCC2)ncc1-c1cc(O)nc(N2CCCCC2)n1 | 36.6% |
| Cc1nc(C)n(C2CCCN(C(=O)c3cccc4[nH]ncc34)C2)n1 (stereo not given) | -50.8% |
| Cc1nc(N2CCC3(CCCN(C(C)C)C3=O)C2)c2sccc2n1 (stereo not given) | 81.6% |
| Cn1ccc(C(=O)NCc2ccc(Cn3ccnc3)cc2)cc1=O | -7.17% |
| COCCC1(CO)CCCN(C(=O)CCC(F)(F)F)C1 (stereo not given) | -1.49% |
| CC(=O)N1CCC2(CC1)CN(CC(C)C)CC21CCNC1=O (stereo not given) | -33.1% |
| Cc1cc(N[C@H]2CCCN(Cc3ccccc3)C2)n2nc(C)cc2n1 | 63.7% |
| O=C(NCCN1CCOCC1)c1ccn(-c2ccc3ccccn23)n1 | 47.2% |
| Nc1nc(N)c2c(n1)OC1(CCN(C(=O)CC3CCCCN3)CC1)C2 (stereo not given) | 26.95% |
| CCc1nn(C)c(Cl)c1CN1CCC(c2cc(O)nc(C)n2)CC1 | 3.96% |
| CN(C)C(=O)C1CCC2(CCN(Cc3cnn(C)c3)CC2)C1 (stereo not given) | 55.5% |
| Cc1noc(C(C)N2CCN(CCC(=O)N3CCCCC3)CC2)n1 (stereo not given) | 17.4% |
| O=C(NCCN1CCOCC1)c1ccc(-c2ccc(F)cc2)nc1O | 61.2% |
| C=c1ccoc1=C1NN=C(CNC2CCCN(c3cccnn3)C2)O1 (stereo not given) | 56.05% |
| O=C(Cc1cccs1)N1CC[C@H]2[C@H]1CCN2Cc1cccnc1 | -25.8% |
| Cc1ccc(C(=O)Nc2ccccc2N2CCCC2)n1C | 21.2% |
| CN(Cc1ccc2c(c1)OCO2)C(=O)Cn1cccnc1=O | 44.1% |
| Cc1noc(C)c1-c1cc(CCC2CN(CCC(N)=O)CCO2)ncn1 (stereo not given) | -2.2555% |
| Cc1ccc(S(=O)(=O)N[C@H](CO)C(C)C)cc1N(C)C | 6.94% |
| CCc1nn(-c2cc(Oc3cccc(C)c3)nc(C)n2)c(N)c1C#N | -7.81% |
| c1coc(CN2CCC3(CC2)COCCN(CCN2CCCC2)C3)c1 | 0.923% |
| O=C([C@H]1CCCO1)N1CCc2ncnc(NC3CC3)c2CC1 | 48.5% |

| Structure (SMILES) | INHIBITION |
| --- | --- |
| Cc1noc(C)c1CC(=O)NCC1(O)CCCN(c2ccccn2)C1 (stereo not given) | 14.6% |
| CCC(=O)N1CCN(C(=O)Nc2ccc(Cl)cc2)[C@H]2CS(=O)(=O)C[C@H]21 | 61% |
| O=C(c1cnccn1)N1C[C@@H]2CCN(c3cccnc3)C[C@@H]2C1 | 41.6% |
| c1nc2c(c(N3CCOCC3)n1)CCNCC2 | 27.5% |
| CCCC(=O)NC(C(=O)OC)c1cc(F)ccc1F (stereo not given) | -14% |
| C=C(C)CN1CCC(NC(=O)Nc2ccc(F)c(C(=O)NC)c2)CC1 | 52.6% |
| CCCS(=O)(=O)N1CCC(c2ccc(OC)cc2)CC1 | 67.8% |
| COc1ccc(C[C@H]2CNCC[C@H]2OC)cc1 | 1.34% |
| CN1CCC(NC(=O)C2CN(c3cncnc3)CCO2)CC1 (stereo not given) | 14.7% |
| O=C1CC2(CCSC2)C(=O)N1Cc1coc(-c2cccc(F)c2)n1 (stereo not given) | 3.03% |
| Cc1c(NC(=O)CN(C)S(C)(=O)=O)cccc1OC1CCCC1 | -28.2% |
| CS(=O)(=O)N1CCC(NC(=O)COc2ccc(Br)cc2Cl)CC1 | 45.1% |
| CN(C)c1ccc(C(=O)N2CCN(c3cnccn3)CC2)cn1 | 2.1% |
| CS(=O)(=O)N1CCC(CNc2cc(Cl)ccc2C#N)CC1 | -13.9% |
| O=C(NC[C@H]1C[C@@H]2CN(C(=O)c3ccno3)C[C@@H]2O1)C1CCC1 | 70.4% |
| Cc1cc(C(=O)N(C)Cc2cccs2)nc(N2CCCC2)n1 | -33.7% |
| Cc1nc(C)n(CC2CCCN(CC(=O)Nc3ccncc3)C2)n1 (stereo not given) | -0.15% |
| Cc1ccc(-c2noc(CN3CCOC(CN(C)C)C3)n2)cc1F (stereo not given) | 62.3% |
| CCn1ccnc1CN1CCCN(C(=O)c2ccnn2C)CC1 | 16.45% |
| Cc1noc(C)c1CCC(=O)N1CCCN(Cc2cscn2)CC1 | -5.51% |
| CCN(CC)S(=O)(=O)c1cc(NC(=O)CCc2cscn2)ccc1C | 28.9% |
| CC(=O)Nc1ccc(CNc2ccn(Cc3ccccc3)n2)cc1 | -51.8% |
